A number with no mark means an inactive call. Results filed as inconclusive are left out. Active and inactive are the calls of the source. Unless noted, calls follow the shape of the dose curve; as a rule, active = well fitted curve in either direction with a large enough effect (not every such curve was filed as active); inconclusive = small, poorly fitted or top-dose-only effect, or another doubt; inactive = flat fitted curve, though single readings scatter.
Experiments:
[1] = AP1 Signaling Pathway (AID 357); settings: ME-180 AP-1-bla reporter, EGF-induced, beta-lactamase ratio, 5 h; at 17.2 µM (top of the series) unless noted;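 also: ME-180 reporter cells stimulated with EGF at its EC50 level; % is scaled to controls: 0 for no effect and ±100 for the full control effect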
Method in brief: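 Titration-series screen for positive or negative modulators of EC50 EGF-induced signaling in ME-180 cells carrying an AP-1-driven beta-lactamase reporter. After 5 hours at 37 degrees Celsius, CCF4 460nm/530nm emission ratio gave %Activity; AC50 values derived.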

[2] = NFAT Signaling Pathway (AID 444); settings: Jurkat NFAT-bla M1, carbachol, beta-lactamase ratio, 5 h; at 17.2 µM (top of the series) unless noted;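 also: carbachol stimulus at about its EC50 of 1 µM final; % is scaled to controls: 0 for no effect and ±100 for the full control effect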
Method in brief: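 Jurkat cells carrying an NFAT-driven β-lactamase reporter and co-transfected muscarinic M1 receptor were treated with compound plus carbachol (1 uM final, an EC50 level) for 5 h at 37 °C. CCF4 loading followed for 1 h at RT; 460/530 nm ratio gave %activity.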

[3] = Stat Signaling Pathway (AID 446); settings: ME-180 (cervical carcinoma) SIE beta-lactamase reporter, IL-6 stimulated, 5 h; at 17.2 µM (top of the series) unless noted;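 also: ME-180 cervical cancer cells given 40 pM IL-6 alongside compound; SIE-controlled beta-lactamase reporter measured as 460/530 nm FRET emission ratio; % is scaled to controls: 0 for no effect and ±100 for the full control effect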
Method in brief: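 IL-6/STAT signaling read in ME-180 cells via an SIE beta-lactamase reporter. Stimulus was 40 pM IL-6 (its AC50) for 5 hrs, so both activation and inhibition register.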

[4] = molecular target: Glucocorticoid receptor (Homo sapiens) (UniProt P04150); test: GR-GFP Redistribution (AID 450;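 active = compounds whose dose series gives a full or clear partial fitted curve of increased nuclear translocation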; also: potency is read from the fitted curve at half-maximal effect)
Glucocorticoid receptor (Homo sapiens), sequence (P04150 whole entry, looked up): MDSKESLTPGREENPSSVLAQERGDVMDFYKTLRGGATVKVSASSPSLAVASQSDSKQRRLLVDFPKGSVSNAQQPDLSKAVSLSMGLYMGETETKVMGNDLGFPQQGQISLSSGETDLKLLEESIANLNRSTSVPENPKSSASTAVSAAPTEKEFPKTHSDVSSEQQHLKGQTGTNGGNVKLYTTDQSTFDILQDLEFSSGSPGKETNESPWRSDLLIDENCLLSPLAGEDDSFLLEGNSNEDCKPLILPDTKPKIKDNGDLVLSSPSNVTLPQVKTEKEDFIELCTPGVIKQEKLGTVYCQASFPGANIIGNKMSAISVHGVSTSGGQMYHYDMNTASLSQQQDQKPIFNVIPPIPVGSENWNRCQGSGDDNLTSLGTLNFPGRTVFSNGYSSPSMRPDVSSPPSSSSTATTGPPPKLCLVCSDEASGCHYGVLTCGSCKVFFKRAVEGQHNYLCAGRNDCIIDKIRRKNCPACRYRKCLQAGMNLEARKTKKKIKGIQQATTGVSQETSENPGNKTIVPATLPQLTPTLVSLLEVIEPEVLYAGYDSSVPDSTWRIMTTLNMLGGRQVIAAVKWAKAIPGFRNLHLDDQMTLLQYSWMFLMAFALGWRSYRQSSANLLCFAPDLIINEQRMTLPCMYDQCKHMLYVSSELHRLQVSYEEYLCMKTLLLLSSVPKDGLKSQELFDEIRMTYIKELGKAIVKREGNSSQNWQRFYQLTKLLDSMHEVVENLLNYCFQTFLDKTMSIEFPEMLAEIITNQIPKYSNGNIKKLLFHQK

Compound | activity change, negative = inhibition [1] | activity change, negative = inhibition [2] | activity, negative = inhibition [3] [%] | Potency [4] [µM]
CCC(C)Nc1nc(OC)nc(N(C)C#N)n1 (stereo not drawn) | 12.2% | 12.5% | -0.957 | > 20.6
CCOc1ccc(-n2c(SCc3ccc(C#N)cc3)nnc2-c2cccnc2)cc1 | -13.8% | 6.12% | -13.6 | > 20.6
O=C(O)CC(C(=O)OCCOc1ccccc1)N1CCOCC1 (stereo not drawn) | -4.83% | -6.82% | -1.47 | > 20.6
CC(C)Cc1nc2n[nH]c(N)c2c2c1CCC2 | 2.89% | 28.5% | -5.62 | > 20.6
Cc1c(C)[n+](=O)c2c(n1[O-])CCC2 | 0.615% | -5.07% | -0.102 | > 20.6
Cc1cc(C)n(C(=O)CSc2nc3ccccc3o2)n1 | 13.4% | -4.76% | 2.26 | > 20.6
CCCCc1nc2sc3c(c2c(=O)[nH]1)CCC3 | -16.9% | -7.93% | -2.54 | > 20.6
C=CCOc1nc2c(c(=O)n(Cc3ccc(Cl)cc3)c(=O)n2C)n1C | -10.1% | 4.79% | 9.68 | > 20.6
CCCCOc1ccccc1/C=c1/sc2nc(-c3oc4ccccc4c3C)nn2c1=O | 4.54% | -23.5% | -12.5 | > 20.6
Cc1[nH]c2ccc3c(ncn3CCC#N)c2c1C | 0.919% | 9.51% | -5.09 | > 20.6
CCCCC(CCC(=O)Nc1ccc(C(=O)OC)cc1)C(=O)O (stereo not drawn) | 9.55% | 7.48% | 8.56 | > 20.6
CCOC(=O)c1sc(-n2[nH]c(C)cc2=O)nc1C | -2.34% | 8.32% | 1.64 | > 20.6
Cc1onc(-c2ccccc2Cl)c1C(=O)N1CCN(c2nc3ccccc3s2)CC1 | -24.2% | -4.08% | -3.09 | > 20.6
Oc1ccc2ccccc2c1/C=N/n1cnnc1 | -5.14% | 6.11% | -0.766 | > 20.6
C/C(CC1(O)C(=O)N(Cc2ccccc2)c2ccccc21)=N\O (stereo not drawn) | 2.48% | 1.97% | 3.88 | > 20.6
O=C1CCC(=O)N1CNc1ccccn1 | 10.7% | -7.64% | 15.6 | > 20.6
c1ccc(Cc2nnc3n2CCCCC3)cc1 | -5.05% | -13.9% | 5.83 | > 20.6
O=C(N(c1ccccc1)c1ccccc1)n1ccnc1 | 7.1% | 10.9% | 0.426 | > 20.6
COc1cc(C2C(C(=O)c3cccs3)=C(O)C(=O)N2c2cc(C)on2)ccc1O (stereo not drawn) | -2.96% | 0.425% | -6.54 | > 20.6
CCCOc1ccc(N2C(=O)CC(N(Cc3ccc(S(N)(=O)=O)cc3)C(=O)CC)C2=O)cc1 (stereo not drawn) | -6.51% | 20.1% | 11.7 | > 20.6
O=C(Nc1ccc2c(c1)OCO2)c1cc2n(n1)C(C(F)(F)F)CC(c1ccccc1)N2 (stereo not drawn) | 6.53% | 6.64% | -1.67 | > 20.6
C1CNCCNCCNCCN1 | -9.33% | 6.5% | -0.788 | > 20.6
COc1cc(=O)[nH]c(=O)n1CC(=O)c1ccccc1 | 1.4% | 3.25% | 5.97 | > 20.6
CCOC(=O)c1[nH]c2ccc(Br)cc2c1NC(=O)CCN1CCN(C(=O)OCC)CC1 | -25% | -25.7% | -26.2 | > 20.6
Oc1ccc2ccccc2c1C=NC12CN3CCN(CN(C3)C1)C2 | 6.89% | -22.1% | -13.6 | > 20.6
O=C1CC(c2ccco2)CC(O)=C1C=NCCN1CCN(C2CC(=O)N(c3ccccc3)C2=O)CC1 (stereo not drawn) | -3.13% | -22.1% | -0.0328 | > 20.6

Compound | activity change, negative = inhibition [1] | activity change, negative = inhibition [2] | activity, negative = inhibition [3] [%] | Potency [4] [µM]
CCOC(=O)CNC(=O)Nc1ccccc1C(=O)OC | -9.77% | 12.3% | 11.5 | > 20.6
COc1cccc(C2=CC(c3ccccc3)n3nnnc3N2)c1 (stereo not drawn) | -3.96% | -25.6% | -10.3 | > 20.6
Nc1nnc(CSCc2ccc(F)cc2)s1 | 8.86% | -1.8% | -2.21 | > 20.6
COn1c(=S)[nH]c2ccccc2c1=O | 20.1% | 11.2% | 8.68 | > 20.6
COC(=O)NC(Nc1sc2c(c1C(N)=O)CCCC2)(C(=O)OC)C(F)(F)F (stereo not drawn) | 2.66% | 11.9% | 5.04 | > 20.6
CCOC(=O)c1[nH]c2ccccc2c1N=CN(CC)CC | 9.2% | -19.2% | -2.38 | > 20.6
O=C1C2ON(c3ccccc3)C(c3ccncc3)C2C(=O)N1c1ccccc1 (stereo not drawn) | -0.837% | 3.71% | 1.91 | > 20.6
Clc1ccc(-n2ncc3c(NCc4ccco4)ncnc32)cc1 | -19.6% | 1.57% | -20.9 | > 20.6
CCOC(=O)C(C)Oc1ccc2c(C)cc(=O)oc2c1C(C)=O (stereo not drawn) | 3.53% | 2.57% | 4.2 | > 20.6
COCCn1c(SCc2c(F)cccc2Cl)nc2c1c(=O)[nH]c(=O)n2C | -17.8% | -0.711% | -1.06 | > 20.6
c1ccc2c(c1)[nH]c1c(N3CCSCC3)ncnc12 | -11.4% | -20.2% | -18.7 | > 20.6
O=P(Cc1nnco1)(c1ccccc1)c1ccccc1 | -8.6% | -9.88% | -0.63 | > 20.6
CC(Sc1nc(N2CCCCC2)c2c(c1C#N)CCCC2)C(=O)O (stereo not drawn) | -9.35% | -2.56% | -20.5 | > 20.6
CCOC(=O)c1c(C)[nH]c(/C(C)=N/O)c1C | -4.81% | 3.09% | -8.45 | > 20.6
Brc1ccc2c(c1)CNc1c(ncnc1N1CCOCC1)O2 | -1.29% | -6.94% | -3.65 | > 20.6
COc1cc(C)nc(Oc2ccc(OCCOc3ccc(C)cc3)nn2)n1 | -8.32% | 5.08% | -5.96 | > 20.6
CC(O)CNc1nc2c(c(=O)n(C)c(=O)n2C)n1Cc1cccc(C(F)(F)F)c1 (stereo not drawn) | -10.4% | 4.56% | -0.279 | > 20.6
CC(=O)c1c(C)c2c(n1CCN(C)C)CCCC2 | 123% [activator] (active) | -7.5% | 9.43 | > 20.6
C=C1C2(C(=O)Nc3nccs3)CCC(C2)C1(C)C (stereo not drawn) | -7.92% | 25.1% | -0.516 | > 20.6
CCOC(=O)CC1=C(C(=O)OCC)C(c2cc(OC)c(OC)cc2OC)C(C#N)=C(N)O1 (stereo not drawn) | 0.567% | -1.8% | 10.5 | > 20.6
Cc1ccc(N(Cc2cc3ccccc3[nH]c2=O)C(=O)c2ccco2)c(C)c1 | -26.3% | 25.5% | -13 | > 20.6
CCN(CC)c1nc(N2CCOCC2)c(C#N)c2c1CN(C)CC2 | -1.52% | 12.3% | 9.24 | > 20.6
Cc1c(/C(O)=C2\C(=O)C(=O)N(CCN(C)C)C2c2cccs2)cnn1-c1ccccc1 (stereo not drawn) | 6.26% | -10.6% | -3.53 | > 20.6
COc1ccc(C2CC(c3ccc(C)cc3)Nc3nc(N)nn32)cc1 (stereo not drawn) | -10.4% | 11.6% | 1.75 | > 20.6
CN(C)/C=C1\N=C(c2cccs2)OC1=O | 4.03% | 6.03% | 13.9 | > 20.6
Nc1ccc2ncccc2c1N | 5.69% | -85.4% (active) | -11.2 | > 20.6

From PubChem BioAssay (NCATS)
